“And” between values parts separate entries of the source, which are not always exact repeats. Equal entries are not always repeated. About 79,000 compounds went through this panel and 15% of them were active in at least one assay; those are over-represented in the sample as a whole. More than one record can exist for a structure, and the calls need not agree. The source made the active and inactive calls. Rule as the data show it: active = growth inhibition above about 70%; inactive = the rest. Where a SMILES comes first, the peptide text is derived from it. [ ]: non-standard residue; d: D form. ξ: configuration not given here. ξI = CCC(C)C(N)C(=O)O
How the values were obtained:
[1] = NCI Yeast Anticancer Drug Screen. Data for the rad50 strain (AID 155);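 also: 0% = growth of vehicle-only cultures of the same strain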; settings: S. cerevisiae rad50 strain growth inhibition, stronger effect = higher value
Procedure, shortened: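 Vehicle-treated cultures provide the reference for the growth inhibition reported for compound-exposed, repair-deficient yeast.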

[2] = NCI Yeast Anticancer Drug Screen. Data for the mec2-1 strain (AID 157); settings: S. cerevisiae mec2-1 strain, stronger effect = higher value
Procedure, shortened: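 Strain: mec2-1 (DNA repair/cell cycle alteration). Compound exposure, then growth measured; inhibition expressed relative to vehicle.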

[3] = NCI Yeast Anticancer Drug Screen. Data for the sgs1 mgt1 strain (AID 161);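 also: 0% = growth of cultures given vehicle only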; settings: S. cerevisiae sgs1 mgt1 strain, stronger effect = higher value
Procedure, shortened: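 Read-out: growth inhibition vs vehicle controls. Cells: mutant yeast strain deficient in DNA damage repair.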

[4] = NCI Yeast Anticancer Drug Screen. Data for the cln2 rad14 strain (AID 165);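 also: 0% = growth equal to vehicle treated cultures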; settings: S. cerevisiae cln2 rad14 strain, stronger effect = higher value
Procedure, shortened: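 Compounds are applied to the cln2 rad14 yeast strain, and growth is then compared with that of vehicle-treated cultures to give inhibition.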

[5] = NCI Yeast Anticancer Drug Screen. Data for the bub3 strain (AID 167); settings: S. cerevisiae bub3 mutant strain, stronger effect = higher value
Procedure, shortened: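 Mutant yeast screening strain plus compound; vehicle-treated cultures serve as the 0% inhibition reference.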

[6] = NCI Yeast Anticancer Drug Screen. Data for the mlh1 rad18 strain (AID 175); settings: S. cerevisiae mlh1 rad18 strain growth inhibition, stronger effect = higher value
Procedure, shortened: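 Read-out is yeast growth inhibition, calculated against vehicle-only controls. The compound was applied to a strain engineered with DNA damage repair alterations.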

[7] = at 5.0 µM (retest, dose inferred, filed as 0.5)
[8] = at 50.0 µM (retest, dose inferred, filed as 5.0)

Row | SMILES | growth inhibition [1, 7] | growth inhibition [1, 8] | growth inhibition ([1]; at 50.0 µM) | growth inhibition [2, 7] | growth inhibition [2, 8] | growth inhibition ([2]; at 50.0 µM) | growth inhibition [3, 7] | growth inhibition [3, 8] | growth inhibition ([3]; at 50.0 µM) | growth inhibition [4, 7] | growth inhibition [4, 8] | growth inhibition ([4]; at 50.0 µM) | growth inhibition [5, 7] | growth inhibition [5, 8] | growth inhibition ([5]; at 50.0 µM) | growth inhibition [6, 7] | growth inhibition [6, 8] | growth inhibition ([6]; at 50.0 µM)
1 | CCC(=O)OCOc1ccc(/C=C2\CCC(CN(C)C)C2=O)cc1 (stereo not drawn) | 30% (inactive) | 53% (inactive) | 93.3% (active) | 23% (inactive) | 66% (inactive) | 92.6% (active) | 40% (inactive) | 88% (active) | 92.5% (active) | 29% (inactive) | 34% (inactive) | 90.9% (active) | 36% (inactive) | 98% (active) | 84.5% (active) | 33% (inactive) | 66% (inactive) | 90.8% (active)
2 | CCCN(CCC)C(=S)N/N=C/c1ccccn1 | 99% (active) | 99% (active) | 90.5% (active) | 99% (active) | 100% (active) | 93.1% (active) | 98% (active) | 99% (active) | 92.4% (active) | 98% (active) | 100% (active) | 93.5% (active) | 99% (active) | 100% (active) | 92.5% (active) | 99% (active) | 99% (active) | 89.8% (active)
3 | c1cc2c3c(c1)ccc1cccc(c13)COC2 | – | – | – | -6% (inactive) and 9% (inactive) | -8% (inactive) and 75% (active) | 51.1% (inactive) and 96.7% (active) | -4% (inactive) and -10% (inactive) | 20% (inactive) and 58% (inactive) | 47.5% (inactive) and 95.8% (active) | -42% (inactive) and 4% (inactive) | -7% (inactive) and 27% (inactive) | 69.2% (inactive) and 96.5% (active) | -13% (inactive) and -12% (inactive) | 10% (inactive) and 65% (inactive) | 88.2% (active) and 94.9% (active) | -19% (inactive) and -11% (inactive) | 9% (inactive) and 89% (active) | 56.5% (inactive) and 98.2% (active)
4 | COC1OC2COC(c3ccccc3)OC2C2OC12 (stereo not drawn) | – | – | -7.7% (inactive) [middle of 4 runs] | – | – | -2.5% (inactive) [middle of 4 runs] | – | – | – | – | – | 3.15% (inactive) [middle of 4 runs] | – | – | -4.2% (inactive) [middle of 4 runs] | – | – | -12.8% (inactive) [middle of 4 runs]
5 | CC1=C(C(=O)Nc2c(C)cccc2C)C(c2ccc3c(c2)OCO3)C(C(=O)Nc2c(C)cccc2C)=C(C)N1 | – | – | – | 19% (inactive) | 19% (inactive) | 86.9% (active) | 4% (inactive) | 4% (inactive) | 85.7% (active) | 16% (inactive) | 16% (inactive) | 79.5% (active) | 6% (inactive) | 6% (inactive) | 87.5% (active) | 7% (inactive) | 7% (inactive) | 82.7% (active)
6 | CCc1cc2c(cc1C(C)=O)C(C)(C)CCC2 | – | – | – | 2% (inactive) | 97% (active) | 98.7% (active) | 14% (inactive) | 98% (active) | 98.5% (active) | 11% (inactive) | 97% (active) | 93% (active) | -3% (inactive) | 96% (active) | 98.7% (active) | 9% (inactive) | 98% (active) | 98.7% (active)
7 | CN1C(c2ccccc2)CC(=NO)CC1c1ccccc1 (stereo not drawn) | 18% (inactive) | 58% (inactive) | 24.6% (inactive) and 93.9% (active) | 1% (inactive) | 45% (inactive) | 6.35% (inactive) and 27.3% (inactive) | – | – | – | -12% (inactive) | 20% (inactive) | 5.8% (inactive) and 32.3% (inactive) | 7% (inactive) | 23% (inactive) | -7.15% (inactive) and 62% (inactive) | -1% (inactive) | 41% (inactive) | 30.4% (inactive) and 85.2% (active)
8 | OCC(O)C(O)C(O)C(O)CO (stereo not drawn) (tested in a mixture with another compound) | – | – | – | – | – | – | – | – | 0.35% (inactive) [middle of 6 runs] | – | – | – | – | – | – | – | – | 13.2% (inactive) [middle of 6 runs]
9 | O=c1cc[nH]cc1 | – | – | – | -3% (inactive) | -7% (inactive) | -8.8% (inactive) and 56.6% (inactive) | -5% (inactive) | 2% (inactive) | 2.3% (inactive) and 16.9% (inactive) | 3% (inactive) | 5% (inactive) | 1% (inactive) and 24.7% (inactive) | 1% (inactive) | -6% (inactive) | 12.3% (inactive) and 23.3% (inactive) | 0% (inactive) | 6% (inactive) | -7.05% (inactive) and 81.5% (active)
10 | CCC(C)C(NC(=O)CN)C(=O)O (stereo not drawn) (H-Gly-[ξI]-OH) | – | – | 6.95% (inactive) [middle of 4 runs] | – | – | -3% (inactive) [middle of 4 runs] | – | – | – | – | – | – | – | – | – | – | – | -17.8% (inactive) [middle of 4 runs]
11 | CC(NC(=O)C(N)Cc1ccccc1)C(=O)NC1C(CO)OC(n2cnc3c(N)ncnc32)C1O (stereo not drawn) | – | – | – | 2% (inactive) | 17% (inactive) | 76.9% (active) | -5% (inactive) | -20% (inactive) | 3.5% (inactive) | 0% (inactive) | -6% (inactive) | 97.7% (active) | -3% (inactive) | -4% (inactive) | 96.5% (active) | 12% (inactive) | 32% (inactive) | 69.5% (inactive)
12 | COc1cccc2c1C(=O)c1c(O)c3c(c(O)c1C2=O)CC(O)(C(C)=O)CC3OC1CC(N)C(O)C(C)O1 (stereo not drawn) | 25% (inactive) | 40% (inactive) | – | 12% (inactive) | 21% (inactive) | – | 20% (inactive) | 29% (inactive) | – | 14% (inactive) | 9% (inactive) | – | 36% (inactive) | 40% (inactive) | – | 23% (inactive) | 28% (inactive) | –
13 | NCCCC(=O)O | – | – | -5.85% (inactive) [middle of 4 runs] | – | – | – | – | – | – | – | – | 6.95% (inactive) [middle of 4 runs] | – | – | -15.2% (inactive) [middle of 4 runs] | – | – | –
14 | CC(=O)OC1OC(=O)C(C)(C(C)=O)C1C (stereo not drawn) | – | – | – | 10% (inactive) | 96% (active) | 89.6% (active) | 25% (inactive) | 93% (active) | 89.9% (active) | 27% (inactive) | 81% (active) | 83.2% (active) | 23% (inactive) | 93% (active) | 89.2% (active) | 22% (inactive) | 96% (active) | 89.6% (active)
15 | COC1OC(C(O)CO)C(O)C(O)C1O (stereo not drawn) | – | – | – | – | – | 13.7% (inactive) [middle of 4 runs] | – | – | 12.2% (inactive) [middle of 4 runs] | – | – | – | – | – | – | – | – | 25.1% (inactive) [middle of 4 runs]
16 | O=C(O)C1CC(O)CN1 (stereo not drawn) | – | – | 26.6% (inactive) and 12.2% (inactive) and -2.5% (inactive) | – | – | -9.75% (inactive) and 11.6% (inactive) and -22.9% (inactive) | – | – | 31.4% (inactive) and 15.3% (inactive) and 1.95% (inactive) | – | – | -4.7% (inactive) and 4.45% (inactive) and -18.1% (inactive) | – | – | 23.1% (inactive) and 13.8% (inactive) and 2.75% (inactive) | – | – | 30.6% (inactive) and 13.9% (inactive) and 1.9% (inactive)
17 | COc1cccc2c1C(=O)c1c(O)c3c(c(O)c1C2=O)C[C@@](O)(C(C)=O)C[C@@H]3OC1CC(N)C(O)C(C)O1 (stereo partly drawn) | 32% (inactive) | 91% (active) | – | -11% (inactive) | 90% (active) | – | 8% (inactive) | 93% (active) | – | 23% (inactive) | 85% (active) | – | – | – | – | 7% (inactive) | 88% (active) | –
18 | CN(C)CCNC(=O)Cc1cc(O)c2c(c1O)C(=O)c1ccccc1C2=O | 6% (inactive) | 42% (inactive) | 75.3% (active) | 6% (inactive) | 16% (inactive) | 23% (inactive) | – | – | – | -7% (inactive) | 12% (inactive) | 54.7% (inactive) | 0% (inactive) | 16% (inactive) | 16% (inactive) | 4% (inactive) | 10% (inactive) | 82.1% (active)
19 | O=C(O)c1ccc(C(c2ccccc2)c2ccccc2)cc1 | -19% (inactive) | 100% (active) | 97% (active) | 10% (inactive) | 100% (active) | 97.2% (active) | – | – | – | -11% (inactive) | 99% (active) | 96.3% (active) | -1% (inactive) | 99% (active) | 98.3% (active) | 8% (inactive) | 99% (active) | 98% (active)
20 | O=C(OC1COC(OC(=O)c2ccccc2)C(OC(=O)c2ccccc2)C1OC(=O)c1ccccc1)c1ccccc1 (stereo not drawn) | – | – | 20.4% (inactive) [middle of 4 runs] | – | – | -7.1% (inactive) [middle of 4 runs] | – | – | 9.5% (inactive) [middle of 4 runs] | – | – | -21.6% (inactive) [middle of 4 runs] | – | – | – | – | – | -4.1% (inactive) [middle of 4 runs]
21 | NC(CSCc1ccccc1)C(=O)O (stereo not drawn) | – | – | – | – | – | – | – | – | – | – | – | – | – | – | -6% (inactive) [middle of 4 runs] | – | – | 0.9% (inactive) [middle of 4 runs]
22 | OCC(O)C(O)C(O)C(O)C(/C=N/Nc1ccccc1)=N/Nc1ccccc1 (stereo not drawn) | -19% (inactive) | 91% (active) | – | -5% (inactive) | 61% (inactive) | – | -39% (inactive) | 30% (inactive) | – | 2% (inactive) | 82% (active) | – | -3% (inactive) | 54% (inactive) | – | 8% (inactive) | 86% (active) | –
23 | Nc1ccc(Cn2ccc3c4c(N)nc(N)nc4ccc32)cc1 | – | – | – | 29% (inactive) | 96% (active) | 68.3% (inactive) | 7% (inactive) | 88% (active) | 72.7% (active) | 6% (inactive) | 60% (inactive) | 63.2% (inactive) | -10% (inactive) | 84% (active) | 41.4% (inactive) | 13% (inactive) | 87% (active) | –
